# Laboratory results: the supplement of paper PMC8728848
# About 410 targets per protein were measured; listed, in parts, are those with the strongest signals and a random draw of the rest.
# B1: PV12658A-bvu-496-32-496 (Bacteroides vulgatus) (protein)
# chain: DLDGAITTPAAVELALNGIYYSLPGNGFNVIFPTVSGSFKAGTMWRQEIVSAGNAVYYSERMLPTLSFSDATEWDADYAVIKNANFLETACNRMSDGEFSGNRRAEVLGEIAYLRALAYFNILVRYCEFWDMNSEYGVVMRNEAPSVSNALKARSSVADSYQYILDQLEIAIEKAPDWKKLSQASKEAAKALKARVLLYAGKYTEAVAAVNDAIDTNSPLPEANYGDVFDKFSTTKEILFARVFDQKDATNTSTRQQCYGNSPTKKQGYWGPTNEYVELVGDDPRADAIFSKVDSLMDSRSSAVAYNLKSVKKLLNDANDMPVIFSRVSELYLIKAEALYRSGASISEAYAPIRKLRERAGAEIILPANNEELETAIFNEWMLELSFENWHEWFAMIRFAGYTEKPDFTRLLALNKTLREALEKEYEKSEAQGDNYYQRIIDRRIDAIPSSEISSNLECKQNPGY
# Columns and labels:
# Assay in all cases: glycan array binding signal (z-score within array); higher = stronger binding
# Details in all cases: glycan notation: IUPAC condensed, linker removed
# [1] = biological target: Fuc(a1-2)Gal(b1-4)Glc6S
# Method in brief: (§1)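 The binding signal is a Z-score computed within each array. Data were drawn from 3228 arrays in the Consortium for Functional Glycomics database, restricted to those with a known protein sequence. Scores were averaged over arrays of the same protein sequence at different concentrations or buffers, and over linkers, and negative values can be taken as non-binding.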
# [2] = biological target: Fuc(a1-2)Gal(b1-4)GlcNAc(b1-2)Man
# Method in brief: as §1
# [3] = biological target: Fuc(a1-2)Gal(b1-4)GlcNAc(b1-2)Man(a1-3)[Fuc(a1-2)Gal(b1-4)GlcNAc(b1-2)Man(a1-6)]Man(b1-4)GlcNAc(b1-4)[Fuc(a1-6)]GlcNAc
# Method in brief: as §1
# [4] = biological target: Fuc(a1-2)[Gal(a1-3)]Gal(b1-3)GlcNAc(b1-2)Man(a1-3)[Fuc(a1-2)[Gal(a1-3)]Gal(b1-3)GlcNAc(b1-2)Man(a1-6)]Man(b1-4)GlcNAc(b1-4)GlcNAc
# Method in brief: as §1
# [5] = biological target: Fuc(a1-2)[GalNAc(a1-3)]Gal(b1-4)GlcNAc
# Method in brief: as §1
# [6] = biological target: Fuc(a1-2)[GalNAc(a1-3)]Gal(b1-4)GlcNAc(b1-3)Gal(b1-4)GlcNAc(b1-3)Gal(b1-4)GlcNAc
# Method in brief: as §1
# [7] = biological target: Gal(a1-3)Gal(b1-3)GlcNAc
# Method in brief: as §1
# [8] = biological target: Gal(a1-3)Gal(b1-3)GlcNAc(b1-3)GalNAc
# Method in brief: as §1
# [9] = biological target: Gal(a1-3)Gal(b1-4)GlcNAc(b1-2)Man(a1-3)[Gal(a1-3)Gal(b1-4)GlcNAc(b1-2)Man(a1-6)]Man(b1-4)GlcNAc(b1-4)GlcNAc
# Method in brief: as §1
# [10] = biological target: Gal(a1-3)Gal(b1-4)[Fuc(a1-3)]GlcNAc(b1-2)Man(a1-3)[Gal(a1-3)Gal(b1-4)[Fuc(a1-3)]GlcNAc(b1-2)Man(a1-6)]Man(b1-4)GlcNAc(b1-4)GlcNAc
# Method in brief: as §1
# [11] = biological target: Gal(a1-3)[Gal(a1-4)]Gal(b1-4)GlcNAc
# Method in brief: as §1
# [12] = biological target: Gal(a1-4)Gal(b1-4)GlcNAc(b1-2)Man(a1-3)[Gal(a1-4)Gal(b1-4)GlcNAc(b1-2)Man(a1-6)]Man(b1-4)GlcNAc(b1-4)GlcNAc
# Method in brief: as §1
# [13] = biological target: Gal(b1-2)Gal
# Method in brief: as §1
# [14] = biological target: Gal(b1-3)GalNAc(b1-4)Gal(b1-4)Glc
# Method in brief: as §1
# [15] = biological target: Gal(b1-3)GlcNAc
# Method in brief: as §1
# [16] = biological target: Gal(b1-3)GlcNAc(b1-3)Gal(b1-4)GlcNAc(b1-2)[Gal(b1-3)GlcNAc(b1-3)Gal(b1-4)GlcNAc(b1-6)]Man(a1-6)[Gal(b1-3)GlcNAc(b1-3)Gal(b1-4)GlcNAc(b1-2)Man(a1-3)]Man(b1-4)GlcNAc(b1-4)[Fuc(a1-6)]GlcNAc
# Method in brief: as §1
# [17] = biological target: Gal(b1-3)GlcNAc(b1-3)Gal(b1-4)[Fuc(a1-3)]GlcNAc
# Method in brief: as §1
# [18] = biological target: Gal(b1-4)GlcNAc
# Method in brief: as §1
# [19] = biological target: Gal(b1-4)GlcNAc(b1-3)Gal(b1-3)GlcNAc
# Method in brief: as §1
# [20] = biological target: Gal(b1-4)GlcNAc(b1-3)Gal(b1-4)Glc
# Method in brief: as §1
# [21] = biological target: Gal(b1-4)GlcNAc(b1-3)Gal(b1-4)GlcNAc(b1-3)Gal(b1-4)GlcNAc(b1-3)Gal(b1-4)GlcNAc(b1-2)Man(a1-3)[Gal(b1-4)GlcNAc(b1-3)Gal(b1-4)GlcNAc(b1-3)Gal(b1-4)GlcNAc(b1-3)Gal(b1-4)GlcNAc(b1-2)Man(a1-6)]Man(b1-4)GlcNAc(b1-4)GlcNAc
# Method in brief: as §1
# [22] = biological target: Gal(b1-4)GlcNAc(b1-3)Gal(b1-4)GlcNAc(b1-3)GalNAc
# Method in brief: as §1
# [23] = biological target: Gal(b1-4)GlcNAc(b1-3)[Gal(b1-4)GlcNAc(b1-6)]Gal(b1-4)GlcNAc
# Method in brief: as §1
# [24] = biological target: Gal(b1-4)GlcNAc(b1-6)GalNAc
# Method in brief: as §1
# [25] = biological target: GalNAc(a1-3)GalNAc(b1-3)Gal(a1-4)Gal(b1-4)GlcNAc
# Method in brief: as §1
# [26] = biological target: GalNAc(b1-3)Gal(a1-4)Gal(b1-4)GlcNAc
# Method in brief: as §1
# [27] = biological target: GalNAc(b1-4)Gal(b1-4)Glc
# Method in brief: as §1
# [28] = biological target: GalNAc6S(b1-4)GlcNAc
# Method in brief: as §1
# [29] = biological target: GlcNAc(a1-3)Gal(b1-4)GlcNAc
# Method in brief: as §1
# [30] = biological target: GlcNAc(b1-2)Gal(b1-3)GalNAc
# Method in brief: as §1
# [31] = biological target: GlcNAc(b1-3)Gal(b1-4)GlcNAc(b1-3)Gal(b1-4)GlcNAc(b1-3)Gal(b1-4)GlcNAc(b1-3)Gal(b1-4)GlcNAc(b1-2)Man(a1-3)[GlcNAc(b1-3)Gal(b1-4)GlcNAc(b1-3)Gal(b1-4)GlcNAc(b1-3)Gal(b1-4)GlcNAc(b1-3)Gal(b1-4)GlcNAc(b1-2)Man(a1-6)]Man(b1-4)GlcNAc(b1-4)GlcNAc
# Method in brief: as §1
# [32] = biological target: GlcNAc(b1-3)Gal(b1-4)GlcNAc(b1-3)Gal(b1-4)GlcNAc(b1-3)GalNAc
# Method in brief: as §1
# [33] = biological target: GlcNAc(b1-4)Gal(b1-4)GlcNAc
# Method in brief: as §1
# [34] = biological target: GlcNAc(b1-4)GlcNAc(b1-4)GlcNAc(b1-4)GlcNAc(b1-4)GlcNAc
# Method in brief: as §1
# [35] = biological target: Man(a1-3)[Man(a1-6)]Man(a1-6)[Man(a1-3)]Man(b1-4)GlcNAc(b1-4)GlcNAc
# Method in brief: as §1
# [36] = biological target: Neu5Ac(a2-3)Gal(b1-3)GalNAc
# Method in brief: as §1
# [37] = biological target: Neu5Ac(a2-3)Gal(b1-3)GlcNAc(b1-2)Man(a1-3)[GlcNAc(b1-4)][Neu5Ac(a2-3)Gal(b1-3)GlcNAc(b1-2)Man(a1-6)]Man(b1-4)GlcNAc(b1-4)GlcNAc
# Method in brief: as §1
# [38] = biological target: Neu5Ac(a2-3)Gal(b1-3)[Fuc(a1-4)]GlcNAc(b1-3)Gal(b1-3)[Fuc(a1-4)]GlcNAc
# Method in brief: as §1
# [39] = biological target: Neu5Ac(a2-3)Gal(b1-4)GlcNAc(b1-2)Man
# Method in brief: as §1
# [40] = biological target: Neu5Ac(a2-3)Gal(b1-4)GlcNAc(b1-3)Gal(b1-4)GlcNAc(b1-3)Gal(b1-4)GlcNAc(b1-2)Man(a1-3)[Neu5Ac(a2-3)Gal(b1-4)GlcNAc(b1-3)Gal(b1-4)GlcNAc(b1-3)Gal(b1-4)GlcNAc(b1-2)Man(a1-6)]GalNAc
# Method in brief: as §1
# [41] = biological target: Neu5Ac(a2-3)Gal(b1-4)GlcNAc(b1-6)GalNAc
# Method in brief: as §1
# [42] = biological target: Neu5Ac(a2-3)Gal(b1-4)GlcNAc6S
# Method in brief: as §1
# [43] = biological target: Neu5Ac(a2-3)Gal(b1-4)[Fuc(a1-3)]GlcNAc(b1-6)[Gal(b1-3)]GalNAc
# Method in brief: as §1
# [44] = biological target: Neu5Ac(a2-3)Gal(b1-4)[Fuc(a1-3)]GlcNAc(b1-6)[Neu5Ac(a2-3)Gal(b1-3)]GalNAc
# Method in brief: as §1
# [45] = biological target: Neu5Ac(a2-3)[GalNAc(b1-4)]Gal(b1-4)GlcNAc(b1-3)GalNAc
# Method in brief: as §1
# [46] = biological target: Neu5Ac(a2-6)Gal(b1-4)GlcNAc(b1-2)Man(a1-3)[GlcNAc(b1-4)][Neu5Ac(a2-6)Gal(b1-4)GlcNAc(b1-2)Man(a1-6)]Man(b1-4)GlcNAc(b1-4)GlcNAc
# Method in brief: as §1
# [47] = biological target: Neu5Ac(a2-6)Gal(b1-4)GlcNAc(b1-3)Gal(b1-4)GlcNAc(b1-2)Man(a1-3)[Neu5Ac(a2-6)Gal(b1-4)GlcNAc(b1-3)Gal(b1-4)GlcNAc(b1-2)Man(a1-6)]GalNAc
# Method in brief: as §1
# [48] = biological target: Neu5Ac(a2-6)Gal(b1-4)GlcNAc(b1-3)Gal(b1-4)GlcNAc(b1-3)GalNAc
# Method in brief: as §1
# [49] = biological target: Neu5Ac(a2-6)GalNAc(b1-4)GlcNAc
# Method in brief: as §1
# [50] = biological target: Neu5Ac(a2-8)Neu5Gc(a2-3)Gal(b1-4)GlcNAc
# Method in brief: as §1
binder,measurement,setting,value
B1,glycan array binding signal (z-score),[1],-0.163
same,glycan array binding signal (z-score),[2],-0.199
same,glycan array binding signal (z-score),[3],0.201
same,glycan array binding signal (z-score),[4],3.63
same,glycan array binding signal (z-score),[5],-0.36
same,glycan array binding signal (z-score),[6],0.133
same,glycan array binding signal (z-score),[7],3.81
same,glycan array binding signal (z-score),[8],-0.252
same,glycan array binding signal (z-score),[9],4.55
same,glycan array binding signal (z-score),[10],0.883
same,glycan array binding signal (z-score),[11],1.73
same,glycan array binding signal (z-score),[12],7.57
same,glycan array binding signal (z-score),[13],-0.301
same,glycan array binding signal (z-score),[14],0.963
same,glycan array binding signal (z-score),[15],-0.316
same,glycan array binding signal (z-score),[16],6.34
same,glycan array binding signal (z-score),[17],-0.533
same,glycan array binding signal (z-score),[18],-0.258
same,glycan array binding signal (z-score),[19],-0.494
same,glycan array binding signal (z-score),[20],-0.266
same,glycan array binding signal (z-score),[21],5.64
same,glycan array binding signal (z-score),[22],3.98
same,glycan array binding signal (z-score),[23],0.41
same,glycan array binding signal (z-score),[24],-0.393
same,glycan array binding signal (z-score),[25],-0.573
same,glycan array binding signal (z-score),[26],-0.363
same,glycan array binding signal (z-score),[27],-0.027
same,glycan array binding signal (z-score),[28],-0.216
same,glycan array binding signal (z-score),[29],-0.069
same,glycan array binding signal (z-score),[30],-0.342
same,glycan array binding signal (z-score),[31],0.265
same,glycan array binding signal (z-score),[32],0.161
same,glycan array binding signal (z-score),[33],-0.358
same,glycan array binding signal (z-score),[34],-0.447
same,glycan array binding signal (z-score),[35],0.012
same,glycan array binding signal (z-score),[36],-0.233
same,glycan array binding signal (z-score),[37],-0.433
same,glycan array binding signal (z-score),[38],-0.275
same,glycan array binding signal (z-score),[39],-0.265
same,glycan array binding signal (z-score),[40],7.6
same,glycan array binding signal (z-score),[41],-0.479
same,glycan array binding signal (z-score),[42],-0.525
same,glycan array binding signal (z-score),[43],4.21
same,glycan array binding signal (z-score),[44],-0.336
same,glycan array binding signal (z-score),[45],-0.198
same,glycan array binding signal (z-score),[46],-0.152
same,glycan array binding signal (z-score),[47],10.6
same,glycan array binding signal (z-score),[48],-0.476
same,glycan array binding signal (z-score),[49],-0.163
same,glycan array binding signal (z-score),[50],5.59
